Test results: the supplement of paper PMC6555819

Tests used:
Test in all cases: PBM binding z-score (relative to random genomic background probes); higher = stronger binding; sequences stand for … in GC…GCGATTGACAGCGTAGAATGAAGG
[1] = tested on: RARb homodimer (NR concentration 270 nM)
In short: (§1)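 Custom Agilent 4×180K protein-binding microarrays carried double-stranded probes, each with a 34-nt variable region. These regions held direct-repeat seeds, single-nucleotide variants, half-site ablations and random human genomic background sequences. Ligand-free nuclear receptor dimers were incubated on the arrays for 1 h, antibodies against each partner (one per run) detected binding, and scanned fluorescence was regression-normalized. Binding z-scores take the random background probes as reference.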

[2] = tested on: RARg:RXRa (NR concentration 270 nM, RXRa partner concentration 90 nM)
In short: as §1

[3] = tested on: RARg homodimer (NR concentration 270 nM)
In short: as §1

[4] = tested on: RXRa DBDmut IVT, anti-RXR (DBD mutation: RXRa K156A/R161A, NR concentration 90 nM)
In short: as §1

[5] = tested on: RXRa homodimer (NR concentration 180 nM)
In short: as §1

[6] = tested on: THRa:RXRa (NR concentration 90 nM, RXRa partner concentration 90 nM)
In short: as §1

[7] = tested on: THRa homodimer (NR concentration 90 nM)
In short: as §1

[8] = tested on: VDR:RXRa (NR concentration 270 nM, RXRa partner concentration 90 nM)
In short: as §1

[9] = tested on: VDR homodimer (NR concentration 270 nM)
In short: as §1

Row | Sequence | PBM binding z-score [1] | PBM binding z-score [2] | PBM binding z-score [3] | PBM binding z-score [4] | PBM binding z-score [5] | PBM binding z-score [6] | PBM binding z-score [7] | PBM binding z-score [8] | PBM binding z-score [9]
1 | ACTATTAGTTGACTTAGGGCACCCGATACGACGC | 0.58 | 0.574 | 0.897 | 0.79 | 0.316 | 0.993 | 0.664 | 0.0637 | 0.399
2 | TCTAGCCGGCCAGAGGGTCACTCAAGAGGTACGG | 2.6 | 2.42 | 2.26 | -0.0421 | 2.31 | 1.44 | -0.64 | 1.41 | -0.169
3 | CCTACTGGGCCCAAGGTCATTGATTCCAATGCTC | 3.52 | 2.64 | 2.42 | 0.382 | 2.82 | 3.22 | 2.76 | 3 | 2.48
4 | TCGAGTAGGTTACCAATGGGACATTCAGCTTTCT | -0.0362 | 0.634 | 0.55 | 0.448 | 0.451 | 0.207 | -0.766 | -0.0477 | -0.643
5 | ATCTCTAGGTAAAAGTTCAATGAATCCCGAGGAT | 3 | 2.3 | 2.41 | 1.29 | 2.4 | 1.71 | 0.132 | 2.25 | 2.73
6 | AATACAGGGTCACTAGGCCAAAGTAGGTACGAAT | 3.62 | 5.16 | 4.42 | 2.71 | 5.98 | 3.48 | 1.09 | 4.27 | 2.19
7 | GCGACTGGGGCATCAGCAGGGTACCATAACTTAA | 0.489 | 0.0941 | 0.0483 | -0.313 | -0.0228 | 0.147 | -0.7 | -0.459 | -0.477
8 | TGAATGAGGTTATAAGATCCGGGAACGTTGCAAA | 0.199 | 1.19 | 0.881 | 0.792 | 1.78 | 1.7 | 0.151 | 0.946 | 0.411
9 | CGAACTAGGTCAAGGACAGTGAATCTCCGCACGC | 3.01 | 3.95 | 4.49 | 1.42 | 2.57 | 3.25 | 2.14 | 1.32 | 0.847
10 | GCTAGCAGGCCATTGGGGTCACTCAATGACGGGC | 3.44 | 3.98 | 3.1 | 0.8 | 4.7 | 3.84 | 2.39 | 6.04 | 4.55
11 | TCTTGTAGATCAGTAGGTTAAGAAAGCTGGCCAA | 0.381 | -0.0974 | -0.231 | 0.997 | 0.365 | 0.204 | 0.0296 | 0.673 | 0.104
12 | AGAATGACGTTAAGATCAGGGAAACAGAATACAT | -0.348 | 0.0241 | 0.396 | -0.43 | 0.183 | -0.0731 | -0.547 | -0.215 | -0.184
13 | CAAACTAGGTGAAGGTCAAAGTCGGTTTGTGCCA | 3.92 | 4.07 | 4.37 | 1.5 | 4.34 | 3.14 | 0.696 | 3.79 | 2.23
14 | CCGACTGGGGCAGAAAGGTTACCCTACCATCCGG | 2.2 | 1.35 | 0.99 | -0.847 | 1.43 | 1.07 | -0.0158 | 0.717 | -0.359
15 | AGAATGAGGGCACGCTGAGTTGATAGCAGAGTAG | 1.3 | 2.28 | 2.15 | 2.2 | 1.7 | 2.53 | 0.735 | 2.35 | 2.08
16 | TAGCCTAGTTCAGATCGGGCCAGTATACGCTATA | -0.206 | -0.0236 | 0.216 | 0.421 | -0.081 | 2.53 | -0.553 | -0.0916 | 0.117
17 | ACTAGCAGGGCAAGGGTCACTCAAGATTAGTCCG | 3.73 | 4.34 | 3.78 | 0.379 | 4.53 | 2.73 | -0.1 | 2.95 | 1.17
18 | CCAGACAGGTGAGAATGTAACTCAGCCTCGATTA | -0.0133 | 0.273 | 0.342 | 0.0123 | 0.179 | -0.103 | -0.12 | -0.0872 | -0.0924
19 | TTACCAAGCTGAAGGTCGTTGATCCCTCTGTAGA | 0.756 | 0.152 | -0.231 | -0.269 | 1.13 | 0.571 | -0.583 | 0.724 | 0.305
20 | AGTCAAAGTTCAGGACTAGGTAACGTAAAGCACG | 2.93 | 4.32 | 4.99 | 2.87 | 2.92 | 2.51 | 0.371 | 2.4 | 1.94
21 | ACTAGTTGGTCAGCTGAGTTCACACACAATTCGG | 2.53 | 1.78 | 2.11 | 2.27 | 1.64 | 3.33 | 1.05 | 4.81 | 6.71
22 | ATATGTAGTTTAGCTGGGGTCATTCAGACTAGGC | 3.66 | 3.73 | 2.48 | 2.23 | 5.23 | 4.49 | 3.19 | 5.22 | 5.03
23 | AGTATGAGGTTATTAAGATCAGGGAATTGCGGTC | 1.18 | 1.27 | 1.09 | 2.07 | 1.53 | 2.27 | 1.05 | 2.58 | 1.41
24 | ATCGAAAGGTCGACTAGGTGAGTATACACCGTTT | 2.66 | 4.11 | 3.91 | 0.992 | 4.12 | 2.86 | 0.0406 | 3.25 | 1.09
25 | ATATGTAGGTTTTCGGGTCATTCAGTTTGCGCAT | 2.88 | 2.43 | 1.72 | 1.88 | 3.57 | 3.89 | 4.22 | 5.07 | 4.55
26 | TCTTGTAGATAAAGCAGGTTAAGAAAGCCTGAGT | 0.29 | 0.138 | 0.0703 | 0.785 | 0.499 | 0.47 | -0.334 | 0.751 | 0.374

Row | Sequence | PBM binding z-score [1] | PBM binding z-score [2] | PBM binding z-score [3] | PBM binding z-score [4] | PBM binding z-score [5] | PBM binding z-score [6] | PBM binding z-score [7] | PBM binding z-score [8] | PBM binding z-score [9]
27 | GCTGCTAGGTCAGGTTAGTCAGCTAACGGGTACG | 2.62 | 2.89 | 3.82 | 0.579 | 1.17 | 2.36 | 0.56 | 0.235 | 0.0703
28 | CAAACTAGGTCAAGGTCAAAATCGGTTTGTGCCA | 4.77 | 5.74 | 6.36 | 2.64 | 5.55 | 4.32 | 3.13 | 4.7 | 3.88
29 | CCGACTGGGGCATAAGGTTATCATAAGCCAGCCC | 1.53 | 1.8 | 0.973 | -0.174 | 1.14 | 1.78 | 0.629 | 0.25 | 0.13
30 | TAGCCTAGGTCATTCAGGGGCGAGTATAGAAAGC | 2.77 | 4.27 | 3.93 | 2.29 | 2.79 | 4.54 | 0.866 | 4.57 | 1.68
31 | CTTCCAAGGTGAACAAGGTCGTTGATTACTATTC | 2.18 | 1.8 | 1.62 | 1.57 | 1.69 | 3.41 | 2.03 | 6.21 | 2.34
32 | AGTCAAAGTGCAGGACGAGGTAACGTAAAGCACG | 0.382 | 0.878 | 1.15 | -0.269 | 0.45 | 2.23 | 0.449 | -0.0485 | 0.0328
33 | CTTCCAAGGTCAGCAGGTCAGTGAAAGCGACGTG | 5.26 | 6.14 | 6.94 | 2.24 | 5.48 | 3.83 | 2.79 | 4.03 | 1.68
34 | CGAACGAGGGCATAAGTTGATAGCAAATGCCGAT | 0.864 | 1.23 | 1.25 | 2.53 | 0.665 | 0.587 | -0.473 | 0.652 | 1.04
35 | ACTTACAGGTCAACGAGGTTATAGCACGCGTATA | 4.19 | 5.93 | 5.75 | 2.76 | 5.89 | 4.02 | 1.8 | 7.66 | 4.27
36 | TCTTGTAGATCAACAGGAGGTCAAGAAAGATCGA | 3.47 | 4.04 | 2.84 | 0.518 | 3.64 | 3.02 | 0.86 | 3.14 | 0.803
37 | CCTTACGGGTCACGAGGTAATAGCACGACGAGCG | 3.32 | 5.87 | 5.34 | 1.67 | 6.56 | 3.52 | 0.849 | 4.18 | 0.979
38 | ATATGTAGGTTAGCTGGGGTTATTCAGACTAGGC | 1.42 | 1.54 | 0.961 | 0.972 | 2.43 | 4.32 | 1.11 | 3.2 | 1.65
39 | TCTGCTAGATCAACGATGGTCAGCTAATCTGCTA | -0.588 | -0.514 | -0.512 | -0.127 | -0.276 | -0.945 | -1.71 | -0.489 | -1.45
40 | ATCGAAAGGTCGCCGAGGTGAGTATACACCGTTT | 3.6 | 4.9 | 5.02 | 1.78 | 5.24 | 4.1 | 1.17 | 5.39 | 1.53
41 | CCTATTAGTTGACCTTAAGGGCAACCGAAGCTCG | 4.16 | 4.56 | 3.45 | 1.41 | 4.9 | 4.36 | 5.34 | 3.66 | 2.12
42 | ACTAGTTGGTCAGCTAAGGTCACACACAATTCGG | 4.54 | 4.33 | 4.53 | 1.25 | 4.2 | 5.21 | 5.38 | 3.99 | 2.63
43 | AGAACGAGAGCACGCTGAGTTGATAGCAGAGTAG | -1.13 | -0.185 | 0.0866 | -0.192 | -0.166 | -0.571 | -1.24 | -0.462 | -0.355
44 | AATACAGGCTCATCGTAGGCCAGAGTACGCACAG | 0.104 | -0.0529 | 0.066 | -0.472 | -0.0365 | 0.0323 | -0.199 | -0.438 | 0.118
45 | CCAGACAGGTGAGAACGTAACTCAGCCTCGATTA | 0.118 | 0.404 | 0.33 | 0.242 | 0.378 | -0.0328 | 0.361 | -0.0392 | 0.202
46 | ACTAGCAGGCCAAGTTTGGGTCACTCGAACAAAG | 2.15 | 2.31 | 1.59 | -0.0795 | 0.694 | 2.42 | 0.889 | 0.392 | 0.0508
47 | GGAACGAGGGCATTCGAGTTGATACCATGGCGAT | 0.873 | 1.26 | 1.46 | 3.31 | 0.823 | 3.34 | -0.337 | 3.67 | 3.45
48 | ATCTCTGGGTAACAAGTTCAGTGAAAGAGAGGAC | 1.8 | 1.39 | 1.59 | 0.883 | 0.958 | 1.21 | 1.06 | 2.8 | 2.71
49 | ATCGAAAGGTCGACGAGGTGAGTATACACCGTTT | 3.04 | 4.03 | 3.9 | 1.38 | 4.46 | 3.84 | 0.669 | 5.23 | 0.929
50 | CTACCAAGGTGAACAGGGTCGTTGATTACTATTC | 1.71 | 1.51 | 1.17 | 1.08 | 1.87 | 2.87 | 1.68 | 5.66 | 1.92
51 | TCTTGCAGATCAATAGAGGTTAAGAAAGTGCGCT | 1.01 | 0.797 | 0.305 | 0.292 | 1.37 | 2.42 | -0.532 | 1.79 | -0.0844
52 | GGAACGAGGGTATTCGAGTTGATAGCATGGCGAT | -0.529 | -0.0783 | 0.118 | 0.869 | 0.0441 | 1.82 | -1.03 | 1.18 | 0.63
